# According to PubChem BioAssay (NCI):
# The panel holds about 79,000 compounds, 15% with a hit somewhere; the sample as a whole holds those more often. Unmarked numbers belong to inactive results. The source made the active and inactive calls. Cut-off read from the data, not from the text of the source: active = growth inhibition above about 70%; inactive = the rest.
# Columns and labels:
# [1] = NCI Yeast Anticancer Drug Screen. Data for the rad50 strain (AID 155);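 note: 0% = growth of vehicle-only cultures of the same strain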; settings: S. cerevisiae rad50 strain growth inhibition; at 50.0 µM; stronger effect = higher value
# Method in brief: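 A DNA repair-deficient yeast mutant serves as the test organism; compound-induced growth inhibition is calculated against vehicle-treated cells.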
# [2] = NCI Yeast Anticancer Drug Screen. Data for the mec2-1 strain (AID 157); settings: S. cerevisiae mec2-1 strain, at 50.0 µM, stronger effect = higher value
# Method in brief: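 Growth inhibition is read against vehicle-treated controls after compound exposure of the mec2-1 yeast strain, which is defective in DNA damage repair or cell cycle control.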
# [3] = NCI Yeast Anticancer Drug Screen. Data for the sgs1 mgt1 strain (AID 161);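 note: 0% = growth of cultures given vehicle only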; settings: S. cerevisiae sgs1 mgt1 strain, at 50.0 µM, stronger effect = higher value
# Method in brief: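 This yeast growth screen uses a strain with defined DNA-repair lesions; compound-treated growth is compared with vehicle-treated growth.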
# [4] = NCI Yeast Anticancer Drug Screen. Data for the cln2 rad14 strain (AID 165);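 note: 0% = growth equal to vehicle treated cultures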; settings: S. cerevisiae cln2 rad14 strain, at 50.0 µM, stronger effect = higher value
# Method in brief: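 Growth inhibition, relative to vehicle-treated controls, is the read-out. The test organism is a yeast strain with defined genetic alterations, cln2 rad14.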
# [5] = NCI Yeast Anticancer Drug Screen. Data for the bub3 strain (AID 167); settings: S. cerevisiae bub3 mutant strain, at 50.0 µM, stronger effect = higher value
# Method in brief: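 Inhibition values come from growth of compound-treated mutant yeast normalised to vehicle-treated controls.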
# [6] = NCI Yeast Anticancer Drug Screen. Data for the mlh1 rad18 strain (AID 175); settings: S. cerevisiae mlh1 rad18 strain growth inhibition; at 50.0 µM; stronger effect = higher value
# Method in brief: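 Cells of a genetically altered yeast strain, deficient in DNA damage repair, were treated with compound. Their growth was then compared with that of vehicle-treated cultures to give inhibition.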
Structure (SMILES),growth inhibition [1],growth inhibition [2],growth inhibition [3],growth inhibition [4],growth inhibition [5],growth inhibition [6]
Oc1cccc(N2CCN(c3cccc(O)c3)CC2)c1,2.45%,-26.9%,3.7%,9.15%,5.85%,-15%
COC(=O)C1(Cc2ccc3c(c2)CCC3)Cc2cc3c(cc2C1)CCC3,-16.1%,15.7%,-40.2%,15.8%,-0.35%,-21.6%
CCC/C(Cl)=N/OC(=O)Nc1cc(C(F)(F)F)ccc1OC,-34.1%,17.6%,5.8%,8.5%,40.6%,21.3%
O=C(Cc1ccc(Cl)cc1)c1ccccc1Cl,2.8%,2.75%,-1%,1.7%,-5.65%,4.4%
N#CC(C(=O)O)C1(C(C#N)C(=O)O)CCN(Cc2ccccc2)CC1 (stereo unspecified),-9.9%,-5.1%,40.5%,-21.9%,-2.15%,-10.1%
CCC(=O)Oc1ccc([N+](=O)[O-])cc1[N+](=O)[O-],38.6%,30.6%,49.3%,26.6%,-0.5%,21.6%
CCCCCCCCCC(O)CO (stereo unspecified),-20.6%,-20.7%,-23.8%,6.4%,-10.6%,-5.95%
COC(=O)c1cc(C)n(C)c(=O)c1CNS(=O)(=O)c1ccc(C)cc1,-1.25%,6.45%,0.85%,-6%,-2.8%,-12.3%
CCCCCC(=O)C(C)=O,-22.8%,-5.9%,-0.9%,-20.8%,-20.8%,-12.2%
CC1CCC(OC(=O)CC#N)CC1 (stereo unspecified),-2.15%,-7.2%,-2.3%,3.45%,2.35%,-6.15%
N=C(N)SCc1ccc(Cl)cc1Cl (tested in a mixture with another compound),34.1%,12.3%,6.35%,3.05%,7.9%,26.4%
COc1ccc(Nc2nc3ccccc3nc2-c2cccs2)cc1,5.2%,-3.8%,23.5%,-1.45%,14.3%,17.3%
CC1=NN(C(=O)CC(=O)Nc2ccc(C(=O)O)cc2)C(=O)C1N=Nc1ccccc1C(=O)O (stereo unspecified),18.1%,18%,6.25%,-6.5%,-1.9%,25.7%
O=c1c2cc3c(cc2[nH]c2ncccc12)OCO3,-12.8%,0.65%,2.85%,13.8%,-2.55%,26.3%
CCC/C=C/C=C/C1CC(O)C(O)C(=O)C1CO (stereo unspecified),5.25%,-29.6%,17.1%,7.9%,1.9%,-0.7%
CCCCCCCCCCCCCCCCCC(=O)N/N=C/c1ccccc1,1%,-2.8%,12%,2.95%,-1.5%,-5.55%
CCOC(=O)c1[nH]n(-c2ccccc2)c(=O)c1/C=N/C(N)=S,2%,-1.95%,-15.8%,14.1%,17.8%,8.45%
CN(C)c1ccc(C2N(C)CCN2C)cc1,-10.4%,6.85%,9.85%,-1.8%,-7.5%,-12.8%

Structure (SMILES),growth inhibition [1],growth inhibition [2],growth inhibition [3],growth inhibition [4],growth inhibition [5],growth inhibition [6]
CC(=O)OCc1cc2c(cc1CNCc1ccccc1)OCO2,12.5%,-2.15%,7.25%,-31.4%,5%,7.25%
CCOC(=O)c1ccc(N=Cc2ccc(N(CCC#N)S(=O)(=O)c3ccccc3)cc2C)cc1,-3.9%,15.1%,-20%,6.95%,2.95%,-3.95%
Nc1cccc(OCC(O)CN2CCN(c3ccccc3)CC2)c1 (stereo unspecified),3.7%,8.6%,0.1%,-2.55%,-1%,14.7%
Cc1cc(Br)c[nH]c1=O,-4.75%,-7.7%,-3.65%,-20.2%,-29.1%,5.05%
COc1cccc(C2=CCCCCC2)c1OC,1.15%,-12.8%,-9.45%,-23%,-15.9%,4.3%
CCOC(=O)/C(=C/c1cccc2ccccc12)P(=O)(OCC)OCC,36.6%,50.9%,51.7%,29.4%,37.1%,52.4%
O=Nc1c(O)c(S(=O)(=O)O)cc2cc(S(=O)(=O)O)ccc12,24.9%,-1.8%,51.1%,17.9%,37.6%,11.2%
CC1=CC[P+](Cc2ccccc2)(c2ccccc2)C1 (stereo unspecified),-25.4%,14.7%,22.2%,4.35%,8.2%,8.8%
Cc1cc(=O)n2nc(SCc3ccccc3)sc2n1,11.3%,8.2%,28.9%,1.9%,3.5%,-8.95%
COC(=O)Cc1ccccn1,0.4%,-18.9%,1.4%,14.5%,-21.5%,22.4%
Cc1cc(Br)c(I)c([N+](=O)[O-])c1,34.5%,27.6%,17.8%,13.3%,7.45%,6.25%
CC(C(=O)O)/C(=C\c1ccccc1)C(=O)O (stereo unspecified),16.6%,7.25%,21.6%,-17.5%,12.6%,11.4%
COc1ccc(/C=C/C(=O)c2ccccc2)cc1,25.7%,-18.1%,-12.6%,2.25%,-28.9%,4.9%
CC(=O)Cc1ccco1,14.5%,-3.35%,-8.8%,22.5%,-2.2%,-10.7%
O=C1c2c(Cl)cccc2C(c2ccccc2)c2cccc(Cl)c21,29%,-4.15%,-1.55%,-11.5%,7.35%,23.2%
COC(=O)/C(C#N)=C(\C)CC(C)C,13.2%,-17.4%,-20.1%,-3.65%,-24.4%,-9%
Cc1ccc(Nc2c3ccccc3nc3ccccc23)cc1C,98.8% (active),95.8% (active),97.7% (active),90.6% (active),90.2% (active),98.5% (active)
N#Cc1nc(-c2cc([N+](=O)[O-])cc([N+](=O)[O-])c2)oc1N,-14.6%,-10.6%,-4.7%,1.8%,0.05%,-8.6%
